Reference: PubChem BioAssay AID652115 (Broad Institute, 2013)
“And” between values parts separate entries of the source, which are not always exact repeats. Identical values can stand only once. Out of some 330,000 compounds screened, about 3,800 (1.2%) were called active. The sample holds actives, similar compounds and a random draw of the others, so the mix is not that of the screen. Unmarked numbers belong to inactive results. Cut-off read from the data, not from the text of the source: active = inhibition above about 15%; inconclusive = no clear call, values can overlap the other calls; inactive = below that.

biological target: NAD-dependent protein deacylase sirtuin-5, mitochondrial (Homo sapiens) (UniProt Q9NXA8); assay: SIRT5 desuccinylase inhibitors, primary screen, biochemical, fluorescence imaging, single point, set 5 (AID 652115); conditions: Purified SirT5, succinyl-peptide AMC, trypsin-coupled fluorescence; at 15 µM; hits give high values
Sequence (Q9NXA8 whole entry, looked up): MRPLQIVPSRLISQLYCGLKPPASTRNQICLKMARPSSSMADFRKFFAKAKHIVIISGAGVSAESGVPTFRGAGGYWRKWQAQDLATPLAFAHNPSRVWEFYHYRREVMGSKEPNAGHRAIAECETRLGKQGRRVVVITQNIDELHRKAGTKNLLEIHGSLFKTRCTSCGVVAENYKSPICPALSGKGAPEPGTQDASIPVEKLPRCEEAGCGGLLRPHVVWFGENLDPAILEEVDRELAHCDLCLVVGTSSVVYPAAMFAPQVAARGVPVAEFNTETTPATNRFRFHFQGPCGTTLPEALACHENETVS

Structure (SMILES)	inhibition
C[C@@H]1CCCCO[C@H](CN(C)Cc2ccc(C(F)(F)F)cc2)[C@H](C)CN([C@H](C)CO)C(=O)c2cc(NC(=O)Nc3ccc(F)cc3)ccc2O1	5.62%
COc1ccc(CN(C)C[C@H]2Oc3ccc(NC(=O)Cc4ccccc4)cc3CC(=O)N([C@@H](C)CO)C[C@@H]2C)cc1	3.47%
C[C@@H]1CN([C@@H](C)CO)S(=O)(=O)c2ccc(C3=CCCC3)cc2O[C@@H]1CN(C)Cc1ccncc1	0.906%
O=C(C[C@@H]1C[C@@H]2c3cc(NC(=O)Nc4ccc(F)cc4)ccc3O[C@@H]2[C@H](CO)O1)NCC(F)(F)F	-3.74%
Cc1noc(C)c1NC(=O)N[C@@H]1CC[C@H](CC(=O)Nc2ccccc2)O[C@H]1CO	5.15%
C[C@@H]1CN([C@@H](C)CO)S(=O)(=O)c2ccc(/C=C/c3ccccc3)cc2O[C@@H]1CN(C)C(=O)Nc1cc(F)ccc1F	21.7% (active)
CCCNC(=O)C[C@H]1C[C@@H]2c3cc(NC(=O)NC4CCCC4)ccc3O[C@@H]2[C@@H](CO)O1	-4.3%
CN1c2ccc(Br)cc2[C@H]2[C@H](CCN2S(=O)(=O)c2ccc(F)cc2)[C@@H]1CO	0.059%
C=CC1=C(C(=O)O)N2C(=O)[C@@H](NC(=O)/C(=N\OCC(=O)O)c3csc(N)n3)[C@H]2SC1	31.1% (active)
C[C@H](CO)N1C[C@H](C)[C@@H](CN(C)S(C)(=O)=O)OCCCC[C@H](C)Oc2ccc(NC(=O)Nc3cccc4ccccc34)cc2C1=O	-3.3%
C[C@H](CO)N1C[C@H](C)[C@@H](CN(C)S(=O)(=O)c2ccccc2F)Oc2ncc(C#Cc3ccccc3F)cc2C1=O	2.94%
C[C@H]1CN([C@@H](C)CO)C(=O)c2cccc(NC(=O)Nc3ccccc3)c2O[C@H]1CN(C)S(=O)(=O)c1ccc(F)cc1	-1.45%
C[C@H](CO)N1C[C@H](C)[C@@H](CN(C)Cc2cccnc2)Oc2cc(C3=CCCC3)ccc2S1(=O)=O	0.149%
COc1cc(OC)c(S(=O)(=O)Nc2ccccc2C(=O)O)cc1S(=O)(=O)Nc1ccccc1C(=O)O	0.719%
COCC(=O)Nc1ccc2c(c1)OC[C@@H](C)N(Cc1ccccn1)C[C@H](C)[C@@H](OC)CN(C)C2=O	-1.91%
C[C@@H]1CN([C@@H](C)CO)S(=O)(=O)c2ccc(C#CCN(C)C)cc2O[C@@H]1CN(C)S(=O)(=O)c1cccc(F)c1	2.43%
CCOC(=O)C(C)Oc1cccc2c(=O)n(CC(=O)NCCc3ccc(OC)c(OC)c3)ccc12 (stereo not given)	-3.89%
Cc1ccc(S(=O)(=O)NC[C@H]2CC[C@@H]3[C@@H](CN3Cc3ccccc3C(=O)O)O2)cc1	-3.22%
C=CCN1C(=O)C2(OCCCO2)c2cccc(Cl)c21	-2.09%
C[C@@H]1CN([C@@H](C)CO)C(=O)c2cc(/C=C/c3ccccc3)cnc2O[C@H]1CN(C)C(=O)Nc1ccc(C(F)(F)F)cc1	8.54%
C[C@@H]1CN([C@H](C)CO)S(=O)(=O)c2ccc(C#CCC3CCCC3)cc2O[C@H]1CN(C)Cc1ccc(C(=O)O)cc1	15.8% (active)
CC(=O)N1[C@@H](CO)[C@@H](c2ccc(C3=CCCC3)cc2)C12CN(C(=O)C1CC1)C2	3.6%
CO[C@H]1CN(C)C(=O)c2cc(NC(=O)C3CC3)ccc2OC[C@H](C)N(C(=O)CN(C)C)C[C@H]1C	0.163%
C[C@H](CO)N1C[C@H](C)[C@H](CN(C)C(=O)Nc2ccc(F)cc2)OCCCC[C@H](C)Oc2ccc(NC(=O)CCC(F)(F)F)cc2C1=O	-0.898%

Structure (SMILES)	inhibition
C=CCC[C@@H](Cc1ccc(F)cc1)C(=O)OC[C@@H](C)NC(=O)[C@H](CC=C)CC(=O)N(CCO)Cc1ccccc1	-0.88%
O=C(Nc1nnc(C2CC2)s1)c1cc(Cl)sc1Cl	-1.4%
COc1ccccc1S(=O)(=O)N(C)C[C@H]1Oc2cc(C#CCC3CCCC3)ccc2S(=O)(=O)N([C@@H](C)CO)C[C@H]1C	16.1% (active)
C[C@@H]1CN([C@H](C)CO)C(=O)Cc2cc(NC(=O)CCC(F)(F)F)ccc2O[C@@H]1CN(C)Cc1ccncc1	-3.99%
CCOC(=O)c1c(NC(=S)Nc2ccccc2C)sc2c1CCC2	22.8% (active)
O=C(N/N=C/c1ccco1)c1csc2c1CCCC2	15.8% (active)
C[C@@H](NC(=O)C[C@H]1C=C[C@H](NC(=O)C2CCOCC2)[C@H](CO)O1)c1ccccc1	2.71%
Cc1ccc(S(=O)(=O)Nc2ccc3c(c2)C(=O)N([C@@H](C)CO)C[C@@H](C)[C@H](CN(C)Cc2ccc4c(c2)OCO4)OCCCC[C@@H](C)O3)cc1	4.41%
COCC(=O)N(C)C[C@@H]1Oc2cc(C#CCC(C)C)ccc2S(=O)(=O)N([C@@H](C)CO)C[C@@H]1C	15.3% (active)
C[C@H]1CN([C@@H](C)CO)S(=O)(=O)c2ccc(-c3cccc(F)c3)cc2O[C@@H]1CN(C)C	-1.74% and 0.129% and -10.4%
C[C@@H]1CN([C@H](C)CO)C(=O)c2cc(NS(=O)(=O)c3cccs3)ccc2O[C@@H]1CN(C)Cc1ccc(C(F)(F)F)cc1	2.33%
CN1c2ccc(-c3ccccc3)cc2[C@@H]2[C@@H](CCN2C(=O)c2ccccc2)[C@H]1CO	6.95%
C[C@@H]1CN([C@@H](C)CO)C(=O)Cc2cc(NC(=O)Nc3cccc4ccccc34)ccc2O[C@H]1CN(C)CC1CCCCC1	-4.93%
CN1c2ccc(-c3ccccc3F)cc2[C@H]2[C@H](CCN2C(=O)Cc2ccccn2)[C@H]1CO	2.91%
O=S(=O)(NC1CC1)c1ccc2c3c(cccc13)CC2	-2.65%
Cc1ccc(NC(=O)C2CC(=O)N(c3ccc4c(c3)OCCO4)C2)cc1S(=O)(=O)N1CCCCCC1 (stereo not given)	15.7% (active)
C=C(C)COc1ccc(-c2nc(N)ncc2-c2ccccc2OC)c(O)c1	-0.166%
COc1cccc(-c2ccc([C@H]3[C@H]4CN(C(=O)NC(C)C)CC(=O)N4[C@H]3CO)cc2)c1	1.38%
C[C@@H]1CCCCO[C@H](CN(C)S(=O)(=O)c2ccc(F)cc2)[C@H](C)CN([C@@H](C)CO)C(=O)c2cc(NS(=O)(=O)c3ccccc3)ccc2O1	4.58%
COc1ccc2c3c([nH]c2c1)[C@H](CO)N(C(=O)NC1CCCC1)CC31CN(C(=O)Nc2cccc(F)c2)C1	5.32%
O=C(Cc1ccccc1)N[C@H]1C=C[C@H](CC(=O)N2CCCCC2)O[C@@H]1CO	1.42%
CC1COc2ccccc2N1C(=O)c1ccc(F)cc1 (stereo not given)	22.7% (active)
CCC(=O)N1CC(=O)N2[C@H](CO)[C@@H](c3ccc(-c4ccc(C(=O)N(C)C)cc4)cc3)[C@H]2C1	-3.02%
C[C@@H]1CN([C@@H](C)CO)S(=O)(=O)c2ccc(C#CCC3CCCC3)cc2O[C@H]1CN(C)C(=O)CC1CC1	9.11%

Structure (SMILES)	inhibition
CCNC(=O)C[C@H]1CC[C@@H]2[C@H](COC[C@H](O)CN2C(=O)Nc2c(C)noc2C)O1	-2.07%
C[C@@H]1CCCCO[C@@H](CN(C)S(C)(=O)=O)[C@H](C)CN([C@@H](C)CO)C(=O)c2cc(NS(=O)(=O)c3ccc(F)cc3)ccc2O1	1.65%
COc1cc(OC)c(OC)cc1CN1CCN(C(=O)c2cccc3ccccc23)CC1	-1.16%
O=C(C[C@@H]1C[C@H]2c3cc(NS(=O)(=O)c4ccc(F)cc4)ccc3O[C@H]2[C@@H](CO)O1)NCc1ccccc1F	2.14%
C/C=C/c1ccc2c(c1)O[C@H](CN(C)Cc1ccccc1)[C@H](C)CN([C@@H](C)CO)S2(=O)=O	3.6%
O=C(NC(c1ccc(Cl)cc1)c1cnccn1)C1CCN(Cc2ccc(Cl)cc2)CC1 (stereo not given)	18.2% (active)
CC(=O)Oc1ccc2c(=O)oc(-c3ccc([N+](=O)[O-])cc3)nc2c1	-2.32%
COc1ccc2c3c(n(C)c2c1)[C@H](CO)N(C(C)=O)CC31CN(C(=O)c2cnccn2)C1	-3.27%
C[C@@H]1CN([C@@H](C)CO)S(=O)(=O)c2ccc(/C=C/c3ccccc3)cc2O[C@H]1CN(C)C(=O)Nc1cc(F)ccc1F	-3.9%
CNC(=O)C[C@@H]1CC[C@@H]2[C@H](COc3ccc(NC(=O)Nc4ccccc4)cc3C(=O)N2C)O1	5.7%
COCC#Cc1ccc2c(c1)O[C@@H](CN(C)C(=O)Nc1ccccc1F)[C@H](C)CN([C@H](C)CO)S2(=O)=O	3.15%
C[C@H](CO)N1C[C@H](C)[C@@H](CN(C)C(=O)NC2CCCCC2)Oc2c(NC(=O)Nc3ccc(F)cc3)cccc2C1=O	103% (active)
CO[C@@H]1CN(C)C(=O)c2cc(NC(=O)C3CC3)ccc2OC[C@H](C)N(CC2CC2)C[C@H]1C	-3.23%
N#CCc1c(C#N)c(N)nc(N2CCCC2)c1C#N	26.2% (active)
CC(Sc1nnc(CNC(=O)c2ccccc2F)n1C)C(=O)Nc1nccs1 (stereo not given)	-2.13%
COc1cccc(S(=O)(=O)Nc2ccc3c(c2)C(=O)N(C)C[C@@H](OC)[C@@H](C)CN[C@@H](C)CO3)c1	5.28%
COc1ccc(NC(=O)N[C@@H]2CC[C@H](CCn3cc(-c4ccc(OC)cc4)nn3)O[C@@H]2CO)cc1	31.3% (active)
CCCNC(=O)C[C@@H]1CC[C@H]2[C@H](COc3ccc(NC(=O)CCC)cc3C(=O)N2C)O1	-0.672%
CCC(=O)N(C)C[C@@H]1Oc2ncc(C#CCC3CCCC3)cc2C(=O)N([C@@H](C)CO)C[C@H]1C	2.53%
O=C(C[C@@H]1CC[C@@H]2[C@H](COC[C@H](O)CN2Cc2cccc(C(F)(F)F)c2)O1)NCc1ccc(F)cc1	16.6% (active)
Cc1scc(C(=O)NNC(=S)NCC(C)C)c1C	-4.94%
CC(C)NC(=O)N1CC(=O)N2[C@@H](CO)[C@H](c3ccc(C#CCN(C)C)cc3)[C@@H]2C1	-1.28%
